Measured values reported in PubChem BioAssay (Tox21).
Inconclusive results are not listed. Activity calls are given as the source filed them. Unless noted, calls follow the shape of the dose curve; as a rule, active = well fitted curve in the direction sought with a large enough effect in the repeat runs; inconclusive = weak or mixed curves; inactive = no such curve, though single readings can be large; an effect the other way counts as inactive or inconclusive.

Experiments:
[1] = qHTS assay to identify small molecule antagonists of the estrogen related receptor (ERR) signaling pathway - cell viability counter screen (AID 1224818)
Outline: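 Compounds dissolved in DMSO were applied to ERR cells seeded at 2,000 per well 6 h earlier. Cell viability followed 17.5 h later via 30-min CellTiter-Fluor fluorescence.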

[2] = qHTS assay to identify small molecule antagonists of the estrogen related receptor (ERR) signaling pathway (AID 1224819; also: nearly all actives have a fitted effect of over 50% in size)
Outline: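 Compounds dissolved in DMSO were pin-transferred onto ERR cells that had been plated 6 h earlier, and cells were then incubated 18 h at 37 C; signal was luciferase luminescence via One-Glo.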

[3] = qHTS assay to identify small molecule antagonists of the estrogen related receptor signaling pathway with the pleiotropic PPARgamma coactivator (PGC) cell viability counter screen (AID 1224822)
Outline: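 Counter screen for cell viability: PGC/ERR cells, 6 h pre-incubation after plating, 17.5 h compound exposure at 37 C, fluorescence from CellTiter-Fluor after 30 min.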

[4] = qHTS assay to identify small molecule agonists of the estrogen related receptor signaling pathway with the pleiotropic PPARgamma coactivator (PGC) (AID 1224823)
Outline: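 In this quantitative high-throughput screen, an 18 h, 37 C treatment of PGC/ERR cells with compounds in DMSO preceded a One-Glo luminescence read taken after 30 min at room temperature.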

[5] = test system: estrogen-related receptor alpha (ERRalpha) with PGC-1alpha coactivator, human; assay: qHTS assay to identify small molecule antagonists of the estrogen related receptor signaling pathway with the pleiotropic PPARgamma coactivator (PGC) (AID 1224821; calls by dose curve; also: nearly all actives have a fitted effect of over 50% in size)
Outline: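 Screening used NTP's PGC/ERR cells, dosed via pin tool with compound in DMSO alongside positive and negative controls. After 18 h at 37 C, One-Glo reagent sat 30 min at room temperature before luminescence detection.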

[6] = qHTS assay to identify small molecule agonists of the estrogen related receptor (ERR) signaling pathway (AID 1224820)
Outline: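 Following a 6 h settling period, 2,000 ERR cells per well receive DMSO-dissolved compounds by pin tool and incubate 18 h at 37 C; agonist activity is scored from One-Glo luminescence read 30 min post-addition.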

Measured: Potency
Potency is read from the fitted curve at half-maximal effect.

CC(C)COC(=O)OCN1C(=O)CN(CCN2CC(=O)N(COC(=O)OCC(C)C)C(=O)C2)CC1=O
inactive: [1] | [2] | [3] | [4]

CC(=O)O[C@H]1Cc2ccccc2N(C(N)=O)c2ccccc21
inactive: [1] | [2] | [5] | [3] | [4]

COc1cc(C(O)C(=O)O)ccc1O (stereo unspecified)
inactive: [1] | [2] | [5] | [3] | [4]

Cc1cccc(C)c1OCC(N)C(C)C (stereo unspecified)
inactive: [1] | [2] | [5] | [3]

Cn1cnc2c(NCc3ccccc3)nc(NCCO)nc21
inactive: [1] | [2] | [5] | [4]

O=C(O)Cc1c[nH]c2ccc(O)cc12
inactive: [1] | [2] | [6] | [3] | [4]

N[C@H](C(=O)O)[C@H]1C[C@@H]1C(=O)O
inactive: [1] | [2] | [6] | [3] | [4]

N[C@H](C(=O)O)[C@H](Cc1ccccc1)C(=O)O
inactive: [1] | [2] | [5] | [3] | [4]

CC1CN(S(=O)(=O)c2cccc3cnccc23)CCN1 (stereo unspecified)
inactive: [1] | [2] | [6] | [3] | [4]

CN=c1nc(-c2ccccc2)n(-c2ccccc2)s1
inactive: [1] | [2] | [6] | [4]

CC(=O)[C@H]1CCC2C3CC=C4C[C@@H](OS(=O)(=O)O)CC[C@]4(C)C3CC[C@@]21C (stereo partly specified)
inactive: [1] | [2] | [5] | [3] | [4]

Oc1ccc2ccccc2c1SSc1c(O)ccc2ccccc12
inactive: [1] | [6] | [4]
active: [2] 20.3 µM

OC[C@H]1O[C@H](n2cnc3c(N[C@H]4CCC[C@@H]4O)ncnc32)[C@H](O)[C@@H]1O
inactive: [1] | [2] | [6]
active: [4] 9.08 µM

CCN(CC)CCCCCCCCOC(=O)c1cc(OC)c(OC)c(OC)c1
inactive: [1] | [6] | [5]

CSC(N)=NCCC[C@H](N)C(=O)O
inactive: [1] | [2] | [6] | [3] | [4]

CSc1ccccc1N1CCN(CCCCCC(=O)NC2CCCc3ccccc32)CC1 (stereo unspecified)
active: [1] 10.2 µM | [2] 16.2 µM
inactive: [6] | [4]

NC1C=CC=C(C(=O)O)C1 (stereo unspecified)
inactive: [1] | [2] | [6] | [3] | [4]

O=C(c1ccc2c(c1)OCCO2)N1CCCCC1
inactive: [1] | [2] | [5] | [3] | [4]

CN1Cc2sccc2C(c2ccc(O)c(O)c2)C1 (stereo unspecified)
inactive: [1] | [2] | [5] | [3] | [4]

N#CC(=C(\N)Sc1ccccc1N)/C(C#N)=C(/N)Sc1ccccc1N
active: [2] 10.2 µM
inactive: [1] | [6] | [3] | [4]

CN(C)CCCC1(c2ccc(F)cc2)OCc2cc(C#N)ccc21 (stereo unspecified)
inactive: [1] | [2] | [5] | [3] | [4]

COc1ccc(Br)cc1S(=O)(=O)NC(=O)/C=C/c1ccccc1Cc1ccc2ccccc2c1
inactive: [1] | [2] | [5] | [3] | [4]

Oc1cc(O)cc(/C=C/c2ccc(O)c(O)c2)c1
active: [6] 8.41 µM | [4] 18.1 µM
inactive: [1] | [2] | [3]

NC(=Nc1ccccc1)NC(=O)c1nc(Cl)c(N)nc1N
inactive: [1] | [2] | [5] | [3] | [4]

C=CCNc1ncnc2ccc(Br)cc12
inactive: [1] | [6] | [3] | [4]
active: [2] 9.44 µM

CC[C@H](NC(=O)c1c(C)c(-c2ccccc2)nc2ccccc12)c1ccccc1
active: [2] 22 µM
inactive: [1] | [6] | [4]

CC(=O)O[C@H]1C[C@@H]2CC[C@@H]3[C@H](CC[C@@]4(C)[C@H]3C[C@H]([N+]3(C)CCCCC3)[C@@H]4OC(C)=O)[C@@]2(C)C[C@@H]1[N+]1(C)CCCCC1
inactive: [1] | [2] | [6] | [3] | [4]

Nc1ccc(CCNc2ncnc3c2ncn3C2OC(CO)C(O)C2O)cc1 (stereo unspecified)
inactive: [1] | [2] | [6] | [3]
active: [4] 12.3 µM

Cc1cc(N)c2ccccc2[n+]1CCCCCCCCCC[n+]1c(C)cc(N)c2ccccc21
active: [2] 0.722 µM
inactive: [1] | [6] | [3] | [4]

COc1cc(N)c(Cl)cc1C(=O)OCCN1CCCCC1
inactive: [1] | [2] | [5] | [3] | [4]

CNC(=O)c1cc2c(cn1)[nH]c1ccccc12
inactive: [1] | [2] | [3] | [4]

O=C(O)c1cc2cc(F)ccc2[nH]1
inactive: [1] | [2] | [3] | [4]

COc1ccc(-c2cc3ncc(C)n3c(Nc3ncccc3C(N)=O)n2)cc1OC
inactive: [1] | [6] | [3] | [4]
active: [2] 2.87 µM

C[C@H](Cc1ccccc1)Nc1ncnc2c1ncn2[C@@H]1O[C@H](CO)C(O)[C@H]1O (stereo partly specified)
active: [4] 10.2 µM
inactive: [1] | [2] | [5] | [3]

COc1cc(SC)ccc1C(=O)N1CCC(Cc2ccccc2)CC1
inactive: [1] | [6] | [3] | [4]
active: [2] 20.3 µM

C[C@](Cc1ccc(O)c(O)c1)(NN)C(=O)O
inactive: [1] | [2] | [5] | [3] | [4]

O=Nc1ccc2oc(=O)ccc2c1
inactive: [1] | [2] | [5]

C[C@H](NC(=O)/C(C#N)=C/c1ccc(O)c(O)c1)c1ccccc1
inactive: [1] | [2] | [5] | [3] | [4]

Oc1ccc(-c2nc(-c3ccc(F)cc3)c(-c3ccncc3)[nH]2)cc1
inactive: [1] | [6] | [4]
active: [2] 11.4 µM

NCCCCNCCCN
inactive: [1] | [2] | [6] | [3] | [4]

O=C1NC(c2cccc([N+](=O)[O-])c2)=CCN1c1ccccc1O
inactive: [1] | [6] | [5] | [3] | [4]

COc1cccc(OC)c1OCCNCC1CSc2ccccc2O1 (stereo unspecified)
inactive: [1] | [6] | [5] | [3] | [4]

COc1cc2nc(N3CCCN(C)CC3)nc(NC3CCN(Cc4ccccc4)CC3)c2cc1OC
inactive: [6] | [4]
active: [1] 24.6 µM | [5] 28.7 µM | [3] 10.6 µM

C=CCN1CCc2cc(O)c(O)cc2C(c2ccccc2)C1 (stereo unspecified)
inactive: [1] | [6] | [5] | [3] | [4]

C[C@@H](N)C1CCC(C(=O)Nc2ccncc2)CC1 (stereo partly specified)
active: [5] 14.4 µM
inactive: [1] | [6] | [3] | [4]

CC(=O)SCC[N+](C)(C)C
inactive: [1] | [6] | [5] | [3] | [4]

O=c1ccc2c(OCCCCc3ccccc3)c3ccoc3cc2o1
inactive: [1] | [6] | [5] | [3] | [4]

Nc1nc2[nH]c(=O)cnc2c(=O)[nH]1
inactive: [1] | [6] | [5] | [3] | [4]

O=C(O)CCc1ccc(NCc2cccc(Oc3ccccc3)c2)cc1
inactive: [1] | [6] | [5] | [3] | [4]

O=c1[nH]c2cc(C(F)(F)F)ccc2n1-c1cc(C(F)(F)F)ccc1O
inactive: [1] | [6] | [5] | [3] | [4]

COc1ccccc1N1CCN(CCN(C(=O)c2ccc(F)cc2)c2ccccn2)CC1
inactive: [1] | [6] | [5] | [3] | [4]

OCc1ccc(-c2nn(Cc3ccccc3)c3ccccc23)o1
inactive: [1] | [6] | [5] | [3] | [4]

NC(=O)c1cccc(N)c1
inactive: [1] | [6] | [5] | [3] | [4]

Cc1cn([C@H]2CC(N=[N+]=[N-])[C@@H](CO)O2)c(=O)[nH]c1=O (stereo partly specified)
inactive: [1] | [6] | [5] | [3] | [4]

OC1(c2ccc(Cl)cc2)CCN(Cc2c[nH]c3ccccc23)CC1
inactive: [1] | [6] | [5]

Nc1nc(SCc2ccc([N+](=O)[O-])cc2)c2ncn([C@@H]3O[C@H](CO)C(O)[C@H]3O)c2n1 (stereo partly specified)
inactive: [1] | [6] | [5] | [3] | [4]

O=C(Nc1ccncc1)c1cc([N+](=O)[O-])ccc1Cl
inactive: [1] | [6] | [5] | [3] | [4]

CN(C)C(=O)[C@H](O)[C@H](Cc1ccccc1)NC(=O)c1cc2cc(Cl)ccc2[nH]1
inactive: [1] | [6] | [5] | [3] | [4]

S=C(S)N1CCCC1
active: [5] 3.22 µM | [3] 0.287 µM
inactive: [1] | [6] | [4]

CC(/C=C/c1cccc(Oc2ccc(F)cc2)c1)N(O)C(N)=O (stereo unspecified)
inactive: [1] | [6] | [5] | [3]

NCCCCN
inactive: [1] | [6] | [5] | [3]

COc1cc2c(cc1O)CC[C@@H]1[C@@H]2CC[C@]2(C)[C@@H](O)CC[C@@H]12
inactive: [1] | [6] | [5] | [3] | [4]

C[N+](C)(C)CCOP(=O)(O)OP(=O)([O-])OC[C@H]1O[C@@H](n2ccc(N)nc2=O)[C@H](O)C1O (stereo partly specified)
inactive: [1] | [6] | [5] | [3] | [4]
